The target of the assay is RUNX1 (UniProt Q01196). The experiment in a line: RUNX1 binding intensity (PBM fluorescence) in presence of ETS1, normalised to RUNX1-only experiment (arbitrary fluorescence units); higher = stronger binding. To be noted: RUNX1 concentration 2 nM; ETS1 concentration 25 nM. As to the method: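 Cooperative gcPBM on 36-bp genomic probes with neighbouring ETS1 and RUNX1 sites. Recombinant human RUNX1 (2 nM) was incubated alone or with ETS1 (25 nM) and detected with anti-RUNX1 antibody plus Alexa488 secondary. Values are medians over 4 replicate spots; the RUNX1+ETS1 data were normalised to the RUNX1-only data. The probes sit in constant array flanks that are not printed.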
Chain of RUNX1 (Q01196 whole entry): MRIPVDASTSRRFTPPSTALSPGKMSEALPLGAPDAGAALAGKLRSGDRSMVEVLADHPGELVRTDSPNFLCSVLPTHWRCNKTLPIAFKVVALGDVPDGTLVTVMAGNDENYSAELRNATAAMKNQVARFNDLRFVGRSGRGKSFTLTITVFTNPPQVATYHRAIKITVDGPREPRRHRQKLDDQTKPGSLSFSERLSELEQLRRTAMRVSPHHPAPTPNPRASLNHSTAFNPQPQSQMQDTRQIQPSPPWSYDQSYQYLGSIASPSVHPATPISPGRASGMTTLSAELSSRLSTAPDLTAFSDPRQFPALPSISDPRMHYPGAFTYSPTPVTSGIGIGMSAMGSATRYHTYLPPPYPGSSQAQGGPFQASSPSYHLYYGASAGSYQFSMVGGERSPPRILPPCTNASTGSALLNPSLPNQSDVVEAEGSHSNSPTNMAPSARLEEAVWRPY
For the sequence AACTCCTGGCCGGAACGGCACAGACCGCACTCCCGC, the RUNX1 binding intensity stood at 917. The same measure for ATGTCAGGAAGAGGCTCAGGGCTGTGGTTTCTCTGT: 1070; for TACAGCTTCCTTCACCCCACTTGTGGCCTGGGTTAC: 913.

For the sequence TTCATAAAGGAGAGGAAACCTGACCACGACAGAAAG, the RUNX1 binding intensity was 754. The same measure for CCGCTTCCTTAGAGGTTAAGTGGTGGTGGTTCAGTT: 1230. The same measure for GGGGGAGCAAGCGCCTTCCGCGGTCGCTGGGGGGAG: 812; for CATCTCGGAAACGGACAGCAAGATCCCGCATTAACA: 853; for GAACCTGGGAGGCGGAAGTTGCGGTTAGCCGAGATC: 56300. As for AGTTTCCTGAACTCAGAGCACAGTTGTGGTGCAGAA, the RUNX1 binding intensity is 1270.

With GCTTAAGGAAGGGACAACTAGAGTGGGTTACTCTGC, the RUNX1 binding intensity turned out to be 717. The same measure for TACCTAGACCCTTTCCGCCCTTACCGCGGCCAGACA: 1410.

For CCCATCCATCCGCCTCCAAAGTAACCTCAAGAATTT, the RUNX1 binding intensity came out at 2490. The same measure for CCATTTCCCGCCTACCGACCTGCTGCACCGCACGGA: 3390. Next, GGGCGGAAGGGGTTCGCACGCCAAGAACCGCCATGC: 683; GTTGGTCGCGCGCCTTCCTGCGGCTAAGATGGCGAC: 923; CACCCTGCCACTTCCCTAAACTCCCCGCACAGGCCG: 2140. Next, AGACTCCATCCGCCATGTTGGATGCCGCAGATTCGC: 1050; AGAGGCTTCCTGAGGAACTGGTGTGGTCAGGGGAGC: 1010; AGGTTCGTGGCAGGAAAGTTTGTGGCAGCAAAGCCT: 1100. As for GCCTCCTTCCTGGGCTCCTTTAAGAGGGTGGTAACG, the RUNX1 binding intensity came to 1130. The same measure for GTCCCCGACTTCCGCTCTCGGTTGGTGGTTGGCTTT: 2590.

Source of the values: the supplement of paper PMC10681739.
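Further: Full-length recombinant human ETS1 or RUNX1 bound to double-stranded 36-bp genomic probes on microarrays, detected by protein-specific primary antibody and Alexa488 secondary, spot fluorescence as median of four replicate spots.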
